Compound activity from PubChem.
Compounds with a hit are over-represented: about 19% of the library has one in this group of screens.
IL1B secr inh – inflammasome signaling inhibition, IL-1 beta readout; THP-1 LPS/ATP IL-1B secretion, AlphaLISA, 16 h; active compounds read low; activity change, % at 57.5 µM; actives 4.7% (n = 360,000); in the data active means activity change below about -50%; inconclusive means mostly about -30% to -49%
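THP-1 cells pretreated 1 hr with compounds (up to 57.5 uM final), then stimulated with LPS (250 ng/mL final) plus ATP (1.25 mM final); secreted IL-1B measured by AlphaLISA after 16 hr, decreased signal indicating inhibition.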
Giardia kill – Giardia lamblia killing; Giardia lamblia trophozoite viability; activity change, % at 7.66 µM, hits read low; actives 0.15% (n = 340,000); AID 540267; in the data active means activity change below about -80%; inconclusive means between about -30% and that limit;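 further: parasites exposed to compound for two days anaerobically before the ATP read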
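Media and compound were dispensed first, then trophozoites at 100 cells/well; plates sat 48 hrs at 37 deg C without oxygen before ATP luminescence reagent was added and read after 15-30 min at room temperature.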
DT40 TDP1 no CPT – qHTS for Inhibitors of human tyrosyl-DNA phosphodiesterase 1 (TDP1): qHTS in cells in absence of CPT; actives 15% (n = 420,000); Potency, µM (titrated, usually from 46.2 µM), for the others: at the highest dose activity change, negative = growth inhibition, actives largely listed as inhibitors; DT40 Tdp1-/- hTDP1 cells, no CPT, ATP luminescence, 48 h; AID 686978, 2013; further: potency means the concentration at half of the fitted maximal effect; nearly all actives have a fitted effect of over 55% in size
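DT40 Tdp1-/-;hTDP1 cells, no CPT (DMSO vehicle only), 400 cells/well; compounds pin-transferred; ≥48 hr, 37 °C; CellTiter-Glo 30 min RT dark, luminescence read.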
ELG1 repair inh – ELG1-dependent DNA repair inhibition; HEK293T ELG1-luciferase reporter, luminescence, 16 h; DNA damage induced by 5-fluorouridine; Potency, µM (highest dose often 46.1 µM), for inactives: at the top dose activity change, negative = inhibition, most hits filed as inhibitors; actives 2.3% (n = 330,000); AID 504467; further: potency means the concentration at half of the fitted maximal effect; nearly all actives have a fitted effect of over 55% in size
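Luminescence from the luciferase reporter, measured 30 min after ONE-Glo reagent at room temperature, was the read-out. Beforehand, 2,000 cells per well were exposed for 16 hr at 37 °C to 5-fluorouridine together with compound or vehicle.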
TDP1 inh – TDP1 (human) enzyme inhibition; Q9NUW8; Potency, µM (highest dose often 130 µM), for the others: at the highest dose activity change, negative = inhibition, hits mostly inhibitors; actives 0.28% (n = 350,000); recombinant TDP1, AlphaScreen DNA substrate cleavage; further: potency means the concentration at half of the fitted maximal effect; nearly all actives have a fitted effect of over 40% in size
Target sequence (Q9NUW8 whole entry, looked up): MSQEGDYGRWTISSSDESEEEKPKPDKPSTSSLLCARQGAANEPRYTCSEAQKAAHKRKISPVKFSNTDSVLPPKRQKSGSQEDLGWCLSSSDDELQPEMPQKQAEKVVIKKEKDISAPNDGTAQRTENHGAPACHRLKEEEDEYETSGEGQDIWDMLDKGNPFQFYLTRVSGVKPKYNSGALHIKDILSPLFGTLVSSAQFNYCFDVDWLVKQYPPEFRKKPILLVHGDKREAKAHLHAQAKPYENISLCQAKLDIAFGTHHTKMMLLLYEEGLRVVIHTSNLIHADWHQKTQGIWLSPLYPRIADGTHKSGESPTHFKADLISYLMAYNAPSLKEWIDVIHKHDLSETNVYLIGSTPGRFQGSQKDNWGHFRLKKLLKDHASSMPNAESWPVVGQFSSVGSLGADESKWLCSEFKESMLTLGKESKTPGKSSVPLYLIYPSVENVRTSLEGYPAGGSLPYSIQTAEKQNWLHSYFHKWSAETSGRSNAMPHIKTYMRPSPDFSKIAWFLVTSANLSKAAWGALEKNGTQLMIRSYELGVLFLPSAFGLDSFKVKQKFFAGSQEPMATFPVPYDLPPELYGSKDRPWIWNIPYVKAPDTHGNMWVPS
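Enzyme-compound mixtures sat 15 min at room temperature, followed by a 5 min reaction with 15 nM final substrate and 10 min with AlphaScreen beads. Recombinant human Tdp1 was used at 1 nM final.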
DT40 TDP1 CPT – DT40-hTDP1 cell growth loss with CPT; chicken DT40 Tdp1-/-;hTDP1 cells + 20 nM CPT, ATP luminescence, 48 h; Potency, µM (series often up to 46.2 µM), for the others: at the highest dose activity change, negative = growth inhibition, usual class: inhibitors; actives 12% (n = 420,000); AID 686979; further: potency means the concentration at half of the fitted maximal effect; nearly all actives have a fitted effect of over 55% in size
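Chicken DT40 Tdp1-/- cells complemented with human TDP1, 400 cells/well, exposed to compounds plus 20 nM camptothecin for at least 48 h at 37 C; viability read as ATP content by CellTiter-Glo luminescence.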
The depositor's hits bear a star; ? = inconclusive; . = not tested or not shown; [ ] = another dose, or the depositor's remark. Unless noted, the call rests on the fitted dose curve; in most records, active means well fitted curve in the direction sought with a large enough effect; inconclusive means small, poorly fitted or top-dose-only effect, or another doubt; inactive means no such curve, though single readings can be large; an effect the other way counts as inactive or inconclusive. On the % scale 0 is the no-effect control and ±100 the full control effect.

SMILES | IL1B secr inh | Giardia kill | DT40 TDP1 no CPT | ELG1 repair inh | TDP1 inh | DT40 TDP1 CPT
Cc1cc(Cl)c(S(=O)(=O)N2CCSCC2)cc1OCC(=O)NC1CCCCC1 | -54* | -16 | 18µM* | 9.2µM* | 4% | 16µM*
Cc1ccc(OC(=O)CN2C(=O)c3ccccc3C2=O)cc1C | 38 | 0 | 31% | -8% | . | 24%
CCc1ccc(-n2nc(C)c3c(C)cc(=O)n(CC(=O)Nc4ccc(OC)c(OC)c4)c32)cc1 | . | . | -19% | . | 6% | -16%
COc1ccc([N+](=O)[O-])cc1NC(=O)C(C)OC(=O)C1CCC1 (stereo not given) | 6 | -5 | 5% | 8% | . | 5%
COc1cc(-c2ccccc2)nc(N)n1 | 18 | -3 | -1% | ? | -3% | 0%
Nc1nc(Cl)nc2c1ncn2C1CC(O)C(CO)O1 (stereo not given) | 50 | ? | ? | 1% | . | 0.18µM*
CN(C)c1ccc(CN(C(=O)c2cccs2)C2CCS(=O)(=O)C2)cc1 (stereo not given) | -17 | -2 | -11% | 5% | 10% | 5%
C/C(=N\Nc1nc(C)cc(-c2ccccc2)n1)c1ccc(C)o1 | -2 | -21 | 4.6µM* | ? | 4% | ?
Cc1ccc(CNC(=O)C(=O)NCC(c2cccnc2)N2CCN(c3ccccc3F)CC2)cc1 (stereo not given) | . | . | 5.8µM* | . | 1% | 13µM*
COc1ccc(OC)c(NC(=O)Cn2cnc3ccc(S(=O)(=O)N4CCC(C)CC4)cc3c2=O)c1 | . | . | ? | . | 8% | 23µM*
O=C(CCN1CCN(Cc2ccccc2)CC1)Nc1ccc(OCc2ccccc2)cc1 | 0 | -3 | 15µM* | ? | 5% | ?
O=S(=O)(NCCCCCNS(=O)(=O)c1ccc(F)cc1)c1ccc(F)cc1 | 10 | 4 | 13µM* | ? | 2% | 11µM*
COc1ccc(-c2nc3cnc(OC)nc3n(C[C@H]3CCCO3)c2=O)cc1 | . | . | -6% | . | . | 5%
O=C(CN1C(=O)C2CC=CCC2C1=O)Nc1ccc(Br)cc1 (stereo not given) | 2 | 6 | 12% | 11% | 1% | 9%
CCN(CC)C(=O)C1=C(C)N(CCC2=CCCCC2)C(=O)C(CC(=O)NCCCCc2ccccc2)C1 (stereo not given) | -6 | . | ? | . | . | ?
O=C1CCCC(O)=C1N=Nc1ccc(C(=O)O)cc1 | 20 | 0 | 15% | -2% | 2.2µM* | 9%
O=C(CNS(=O)(=O)c1ccccc1)OCC(=O)c1ccc([N+](=O)[O-])cc1 | 0 | 19 | ? | 6% | -11% | 21µM*
O=CN1CCN(C(C(=O)NC2CCCCC2)c2ccc(Cl)cc2)CC1 (stereo not given) | -6 | -26 | 0% | . | . | 0%
Cc1occc1C(=O)NNC(=O)COc1ccc(Br)cc1Br | 4 | 13 | -13% | ? | 3% | -8%
COc1ccc(-c2nc3scc(CCNS(=O)(=O)c4c(C)noc4C)n3n2)cc1OC | . | . | ? | . | 5% | -21%
CN(Cc1ccccc1)C(=O)c1ccc(NC(=O)Cc2ccc(NC(=O)C3CCCN(C(=O)C4CC4)C3)cc2)cc1 (stereo not given) | 1 | ? | ? | . | . | ?
CCCN(CCC)C(=O)CC(c1ccccc1)c1cc(C)ccc1O (stereo not given) | -57* | -26 | ? | ? | 5% | ?
COc1ccccc1C(C)NC(=O)c1ccc(NC(=O)CC2SC(N3CCCC3)=NC2=O)cc1 (stereo not given) | 0 | -5 | 12% | -12% | 1% | 5%
COc1ccc(-c2ccc3c(N)c(C(=O)Nc4ccc(C)cc4C)sc3n2)cc1OC | . | . | ? | . | -1% | 4.1µM*
O=[N+]([O-])c1cc(Cl)ccc1N1CCCCC1 | ? | -11 | -13% | ? | 7% | 1%
SMILES | IL1B secr inh | Giardia kill | DT40 TDP1 no CPT | ELG1 repair inh | TDP1 inh | DT40 TDP1 CPT
O=S1(=O)C2CC3OC2(CC3c2ccc(F)cc2)CN1Cc1ccc(Cl)cc1 (stereo not given) | . | -2 | . | . | 4% | .
COCCC(=O)Nc1ccc2c(c1)CN(C(=O)c1ccc(CSC)o1)CC2 | 11 | 14 | 2.9µM* | 3% | . | -28%
COc1ccc(C)cc1NC(=O)c1ccc(CN2CCN(c3ccccc3)CC2)cc1 | 8 | 1 | ? | 18% | 6% | ?
NC(=S)NCc1cccnc1 | 13 | -21 | 27% | 8% | . | -12%
CCC1C(=O)NCCN1Cc1ccc2c(c1)CN(Cc1ccc(OC)c(OC)c1)CCO2 (stereo not given) | . | . | -25% | . | . | 0%[9.04 µM]
Cn1c(SCC(=O)N/N=C/C=C/c2ccco2)nc2ccccc21 | 0 | -13 | 18µM* | -15% | ? | 18µM*
Cc1cc(Br)cn2c(Cc3ccsc3)c(-c3ccc(Cl)cc3)nc12 | 89 | . | 18µM* | . | . | 15µM*
CC1(Cc2ccccc2C#N)C(=O)Nc2ccc(OC(F)(F)F)cc21 (stereo not given) | -22 | . | -28% | . | . | -29%
O=C(Nc1cccc(OC(F)(F)F)c1)C1Cc2c(-c3ccc4c(c3)OCO4)ccnc2O1 (stereo not given) | -5 | . | 21µM* | . | . | 16µM*
COc1cccc(CNC(=O)C2CCN(C(=O)c3sccc3-n3cccc3)CC2)c1 | . | . | -3% | . | 2% | -1%
CC(C)(C)N1CC23C=CC(C[C@@H]2C1=O)O3 (stereo not given in full) | 32 | -17 | 6% | ? | 0% | -1%
O=C(Nc1ccc(C(=O)OC[C@@H]2CCCN3CCCC[C@H]23)cc1)c1cccc(Br)c1 | -6 | -24 | 18µM* | 1% | 6% | ?
CS(=O)(=O)N1CCc2cc(C(=O)Nc3ccc(C(F)(F)F)cc3)ccc21 | . | . | 8.2µM* | . | 5% | 9.2µM*
O=C(/C=C/c1ccccc1Cl)c1ccc(O)cc1 | -95* | -1 | 15µM* | ? | 5% | 16µM*
COc1ccc2[nH]c3c(NCCN(C(C)C)C(C)C)ncnc3c2c1 | -57* | 15 | 18µM* | -6% | 5% | 16µM*
O=C(N/N=C/c1cc2c(cc1Br)OCO2)c1ccccn1 | -7 | 1 | ? | ? | -3% | -8%
O=C(N/N=C/c1ccc(O)cc1)c1csc2c1CCCC2 | -62* | -4 | ? | 27% | 1% | 16%
O=C(CN(C(=O)c1cc2c(s1)CCC2)C1CCCC1)NCc1cccs1 | ? | -19 | 18µM* | ? | -2% | 8.2µM*
CC(=O)Nc1cc(-c2cccc(C(=O)NCCN(C)C)c2)cn2c(-c3ccc(F)c(Cl)c3)cnc12 | -11 | . | 1.5µM* | . | . | 2.1µM*
Cc1ccc(NC(=O)COC(=O)/C=C/c2cccs2)c(C)c1 | 11 | 50 | -10% | 0% | -1% | -10%
Cc1ccc(S(=O)(=O)Oc2ccc3c(c2)O/C(=C\c2cccnc2)C3=O)cc1 | -9 | -5 | 21µM* | -7% | 4% | ?
NC(=O)c1cc(S(=O)(=O)NCC2CCC(C(=O)Nc3cccc(Cl)c3)CC2)cs1 (stereo not given) | . | . | ? | . | 0% | ?
CC(C)C(=O)Nc1ncc(Cc2ccccc2Cl)s1 | 5 | 6 | 1% | 6% | 0% | 20%
Cc1cccc2nc(Cn3c(=O)n(-c4ccccc4)c(=O)c4c5c(sc43)CCC5)cc(=O)n12 | . | . | ? | . | 2% | ?
